# Screens: PubChem, National Center for Advancing Translational Sciences (NCATS)
# Shiga inhibitor: inhibitors of Shiga toxin in Vero cells; Vero cells, Shiga toxin protein synthesis inhibition reporter; inhibition, % at 38.7 µM; 290,000 tested, 9.2% active; AID 2315; in the data active means inhibition mostly above about 28%, no sharp cut-off; inactive means mostly below about 43%; further: 0% is about no effect
# CHX counter: counter-screen for Shiga toxin inhibitors: cycloheximide protein synthesis inhibition; cell reporter, cycloheximide protein synthesis inhibition counterscreen; max response, %; 300,000 tested, 12% active; in the data active means max response mostly above about 13%, no sharp cut-off; inactive means mostly below about 14%; further: read at 38.3 µM for the half of the compounds with a filed dose; 0% is about no effect
# Sm TGR block: S. mansoni TGR enzyme inhibition; purified TGR, DTNB reduction, TNB absorbance 405 nm; Potency, µM (titrated, usually from 114 µM), inactives show top-dose activity change, negative = inhibition, actives largely listed as inhibitors; 360,000 tested, 3% active; further: potency means the concentration at half of the fitted maximal effect; on the % scale 0 is the no-effect control and ±100 the full control effect; nearly all actives have a fitted effect of over 60% in size
#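 First, TGR (20 nM dispensed) and NADPH were mixed with compound. Second, a 15 min room-temperature incubation followed. Third, further NADPH and then DTNB were added to start the reaction. Finally, TNB absorbance was monitored kinetically.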
# Pf growth 96h: P. falciparum growth inhibition at 96 hours | P. falciparum luciferase reporter growth, 96 h | Potency, µM (top dose mostly 28.7 µM), for inactives: at the highest dose activity change, negative = inhibition, hits mostly inhibitors | 320,000 tested, 6.9% active | AID 504834; further: potency means the concentration at half of the fitted maximal effect; on the % scale 0 is the no-effect control and ±100 the full control effect
#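 Readout is luminescence from an integrated firefly luciferase in P. falciparum. Red cells, 2% hematocrit and 0.05% parasitemia final, were cultured with compound through two parasite generations (96 hours) at 37 C, 5% CO2.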
# Pf growth 48h: P. falciparum growth inhibition at 48 hours (one generation); P. falciparum luciferase growth in erythrocytes, 48 h; Potency, µM (doses to about 28.7 µM), without a hit: at the highest dose activity change, negative = inhibition, usual class: inhibitors; 310,000 tested, 5.9% active; further: potency means the concentration at half of the fitted maximal effect; on the % scale 0 is the no-effect control and ±100 the full control effect
#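 Luciferase-expressing parasites in RBCs, 2% Hct / 0.1% parasitemia final; RPMI 1640 + 0.5% Albumax; 37 C, 5% CO2, one generation; luminescence read-out, lower signal = inhibition.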
# NS1 inh: blocks influenza NS1 protein function; Potency, µM (top dose mostly 46.1 µM), without a hit: at the top dose activity, positive = more growth; 270,000 tested, 0.4% active; AID 2326; calls by dose curve; further: potency means the concentration at half of the fitted maximal effect; actives are rising curves; nearly all actives have a fitted effect of over 50% in size
#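 Growth recovery, yeast-based: influenza A NS1 expressed in S. cerevisiae causes slow growth, and suppressors are detected by OD600. The parent strain without NS1 is used as positive control.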
# Starred values were filed as active, the others as inactive; i = inactive; ? = inconclusive; · = no result shown; ! = not confirmed by another sample; [ ] = dose if it differs, or a comment. Only some compounds are listed: those with a hit (about 21% of all), similar ones and a draw of the others. Unless noted, the call rests on the fitted dose curve; in most records, active means well fitted curve in the direction sought with a large enough effect; inconclusive means small, poorly fitted or top-dose-only effect, or another doubt; inactive means no such curve, though single readings can be large; an effect the other way counts as inactive or inconclusive.
SMILES,Shiga inhibitor,CHX counter,Sm TGR block,Pf growth 96h,Pf growth 48h,NS1 inh
Cc1ccnc(NS(=O)(=O)c2cc(-c3cc(C)no3)ccc2C(C)C)c1,28*,17*,-14%,10µM*,23%,6%
CCS(=O)(=O)c1ncc(Cl)c(C(=O)Nc2ccccc2)n1,·,·,7.9µM*,·,·,·
CC[C@H]1OC(=O)[C@H](C)[C@@H](O[C@H]2C[C@@](C)(OC)[C@@H](O)[C@H](C)O2)[C@H](C)[C@@H](O[C@@H]2O[C@H](C)C[C@H](N(C)C)[C@H]2O)[C@](C)(O)C[C@@H](C)C(=O)[C@H](C)[C@@H](O)[C@]1(C)O,-7,-3,21%,?,0%,-30%
CCOC(=O)c1c(-c2ccccc2)csc1NC(=O)c1nc(S(=O)(=O)CC)ncc1Cl,·,·,2µM*,·,·,·
CC(=O)N(C)c1ccc(OCC(O)Cn2c(C)nc3ccccc32)cc1 (configuration not stated),-9,-5,-9%,?,?,·
O=C(C1CCC1)N1CCc2cc(S(=O)(=O)N3CCN(c4ccccc4)CC3)ccc21,·,·,-2%,·,·,·
C#CC[N+]1(CC#Cc2cccc(C)c2)CCCCC1,18,-3,-4%,-12%,1.5µM*,·
CC(C)OCCCNC(=O)c1c(N)n(CC2CCCO2)c2nc3ccccc3nc12 (configuration not stated),-12,4,-31%,?,3.3µM*,-66%
O=C(c1ccccc1)N1N=C(c2ccccc2)CC1c1ccccc1O (configuration not stated),-7,-5,-7%,-6%[5.75 µM],?,0%
O=C(N/N=C1\CCc2ccccc21)c1ccncc1,56*,46*,-10%,67%,129%,-3%
CCN(CC)CCCN1C(=O)C(O)=C(C(=O)c2ccco2)C1c1ccc(C)o1 (configuration not stated),·,·,·,·,·,6%
COc1ccccc1C(=O)Nc1ccnn1C1CCN(Cc2ccccc2OCCO)CC1,-9,-4,-6%,5%,-8%,12%
CC(C)OC12Oc3ccccc3C=C1N1CCC2CC1 (configuration not stated),8,-2,-31%,?,-4%,-6%
CC(=O)Nc1ccc(NC(=O)C2C3C=CC(C3)C2C(=O)O)cc1 (configuration not stated),-2,-3,5%,1.7µM*,6%,4%
CN(C)C(=O)C1Cc2ccccc2CN1S(=O)(=O)c1cccs1 (configuration not stated),10,-3,0%,36%,-20%,-1%
CCOc1nc(NCCO)nc(Nc2ccccc2F)n1,48,17*,1%[57.1 µM],25%,22%,-2%
COc1ccc(/C=C/C(=O)c2ccc(OC)cc2OC)c(OC)c1,4,7,8%,3.7µM*,?,-6%
CCCC(C)c1nnc(NC(=O)CCS(=O)(=O)c2ccccc2)s1 (configuration not stated),-14,-2,89µM*,24%,11%,0%
COc1ccc2cc(C(c3nnnn3CCc3ccccc3)N3CCC(O)CC3)c(=O)[nH]c2c1 (configuration not stated),-13,-6,-26%,0%,-5%,-7%
O=[N+]([O-])c1ccccc1CCl,·,·,40µM*,89%,32%,·
CCN(CC)C(=O)COc1ccc2c(c1)C(=O)CC(C)(C)O2,39,14,1%,9.3µM*,-13%,·
O=C(NCC(c1cccs1)N1CCOCC1)c1cc(S(=O)(=O)N2CCOCC2)ccc1F (configuration not stated),·,·,-17%,5%,-3%,·
COc1ccc(/C(O)=C2/C(=O)C(=O)N(CCN(C)C)C2c2ccccn2)cc1OC (configuration not stated),-6,6,13µM*,?,16%,4%
COc1ccccc1OCC(=O)Nc1ccc(N2CCOCC2)cc1N1CCOCC1,·,·,-4%,?,2%,·
CN1CCc2nc(SCCOc3ccccc3)c(C#N)cc2C1,33,16,?,·,-12%,?
SMILES,Shiga inhibitor,CHX counter,Sm TGR block,Pf growth 96h,Pf growth 48h,NS1 inh
CCOc1c2ccccc2nn1CCO,·,·,-11%,130%,-22%,·
O=C(NCC(=O)N1CCN(S(=O)(=O)c2ccccc2)CC1)c1ccc2ccccc2c1,·,·,-33%,-14%,10%,·
CC(C)Cn1c(SC(C)C(=O)Nc2ccc3c(c2)OCCO3)nc2ccccc2c1=O (configuration not stated),4,1,-1%,·,?,8%
COc1ccc2c(c1OC)c(=O)n1c3ccc(OC(C)C(=O)NCCCN4CCOCC4)cc3c3ccnc2c31 (configuration not stated),-7,-2,?,4.1µM*,3.7µM*,-15%
COc1ccc2c(c1)CCC1C2=NN(/C(C)=C\C(C)=O)C1c1ccc(F)cc1 (configuration not stated),60*,62*,·,-11%,?,-11%
CN1CCN(CC(=O)c2ccccc2F)CC1,15,-5,11µM*,-12%,-24%,1%
CC1(C)N=C(N)N=C(N)N1c1cccc(CSc2ccccc2)c1,·,·,·,·,·,8%
O=C(NNC(=O)[C@@H]1CCCC[C@@H]1C(=O)O)c1cccs1,58*,29*,1%,-21%,14%,3%
CN(C)C=NC(=O)c1cc(C(=O)c2ccc(C(C)(C)C)cc2)c[nH]1,83*,44*,6%,411%,i,·
COc1ccc2oc(=O)c(C(=O)NC(C)c3ccccc3)cc2c1 (configuration not stated),54,18*,-9%,-7%,?,3%
Fc1ccc2nc(C3CCN(Cc4nc(CC5CC5)no4)CC3)[nH]c2c1,8,15*,0%,22%,?,-1%
C(=C/c1ccnc2nc(SC/C=C/c3ccccc3)nn12)/c1ccccc1,-9,1,-6%,15µM*,?,12%
COc1cccc(-c2nc(SCC(=O)Nc3ccc4c(c3)OCCO4)c(-c3ccc(C)cc3)[nH]2)c1,·,·,0%,·,·,·
C/C(CC(=O)Nc1ccc(C)c(Cl)c1)=N\NC(=O)c1ccccn1,77*,51*,-12%,19%,-3%,7%
Cc1cc(NC(=O)Cn2nnc3sc4c(c3c2=O)CCC(C(C)(C)C)C4)no1 (configuration not stated),-7,-3,6%,4%,10µM*,-35%
C[C@H]1c2cccc(O)c2C(O)=C2C(=O)[C@]3(O)C(O)=C(C(N)=O)C(=O)[C@@H](N(C)C)[C@@H]3[C@@H](O)[C@@H]21,-6,10*!,28%,0.74µM*,4.7µM*,-1%
NCCc1nnc(SCC(=O)c2ccc(Cl)cc2)o1,-13,0,-7%,24%,19%,1%
CN(C)S(=O)(=O)n1cnc([C@@H]2[C@@H]3C(=O)OC[C@@H]3C[C@]23N=CN(Cc2ccccc2)C3=O)c1,·,·,2%,-34%,20%,·
O=C1COc2ccc(C(=O)CCl)cc2N1,11,-2,3.5µM*,?,?,0%
C[N+](C)(C)CC(=O)N/N=C\c1ccncc1,·,·,·,·,·,-1%
COc1ccc(OCCNc2cc(Cl)ccc2[N+](=O)[O-])cc1,1,17*,5%,0%,-9%,7%
